Holding throughout (assay): DAPPL (digital affinity profiling via proximity ligation, sequencing); 10 mM Tris-HCl pH 7.5, 50 mM NaCl, 1 mM DTT, 4% glycerol, room temperature, 30 min; GST-TFs on glutathione beads, 16-mer random dsDNA library, 0.1% formaldehyde crosslink after washing; high values mean tight binding
Common to all, as to settings: protein: recombinant; tags: N-terminal GST; dsDNA, one strand shown

For one assay, the target named is T1, GABPA (Homo sapiens, UniProt Q06546 1-454).
T1 sequence: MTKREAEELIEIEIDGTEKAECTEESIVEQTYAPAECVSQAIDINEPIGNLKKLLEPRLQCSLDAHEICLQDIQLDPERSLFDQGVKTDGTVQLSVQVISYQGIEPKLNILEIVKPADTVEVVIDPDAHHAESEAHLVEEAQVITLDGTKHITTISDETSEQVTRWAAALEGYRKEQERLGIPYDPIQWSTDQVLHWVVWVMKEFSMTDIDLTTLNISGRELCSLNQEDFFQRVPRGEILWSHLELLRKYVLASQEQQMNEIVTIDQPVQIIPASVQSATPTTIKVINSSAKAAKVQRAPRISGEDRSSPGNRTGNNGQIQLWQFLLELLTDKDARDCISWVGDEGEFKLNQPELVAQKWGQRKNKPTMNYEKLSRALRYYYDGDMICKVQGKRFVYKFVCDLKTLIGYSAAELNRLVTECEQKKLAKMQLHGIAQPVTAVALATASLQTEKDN
In a few lines: (§1)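 GST fusions of human transcription factors were expressed in yeast and captured with glutathione beads. Once given DNA barcodes and pooled alongside a tag-only sample, they were incubated for 30 min at room temperature with 200 nmole of a random double-stranded 16-mer DNA library in Tris/NaCl/DTT/glycerol buffer, then washed, crosslinked (0.1% formaldehyde), proximity-ligated, PCR-amplified and sequenced on an Illumina NextSeq500. The binding signal of each hexamer is its read frequency for a factor divided by its frequency for the tag-only sample.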

The next assay deals with ELF1 (Homo sapiens, UniProt P32519 1-619). A digest of the protocol: as §1
ELF1, sequence (P32519 whole entry): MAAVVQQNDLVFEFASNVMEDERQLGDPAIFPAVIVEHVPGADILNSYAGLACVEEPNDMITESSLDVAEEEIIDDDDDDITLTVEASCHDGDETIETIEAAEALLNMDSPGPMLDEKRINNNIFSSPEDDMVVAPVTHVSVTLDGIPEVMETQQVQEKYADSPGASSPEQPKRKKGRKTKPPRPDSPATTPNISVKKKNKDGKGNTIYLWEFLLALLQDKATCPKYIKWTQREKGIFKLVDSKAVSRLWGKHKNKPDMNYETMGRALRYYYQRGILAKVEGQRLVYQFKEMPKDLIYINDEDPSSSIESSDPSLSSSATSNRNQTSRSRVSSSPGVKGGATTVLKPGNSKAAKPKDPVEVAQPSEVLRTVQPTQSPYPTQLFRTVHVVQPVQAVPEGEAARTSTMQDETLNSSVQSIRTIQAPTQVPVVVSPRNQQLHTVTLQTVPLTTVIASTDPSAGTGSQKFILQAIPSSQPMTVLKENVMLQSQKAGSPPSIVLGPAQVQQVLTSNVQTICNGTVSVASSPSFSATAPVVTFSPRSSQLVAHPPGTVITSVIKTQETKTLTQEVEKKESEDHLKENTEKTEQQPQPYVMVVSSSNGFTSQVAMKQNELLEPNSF
In the next assay the target is T2, EHF (Homo sapiens, UniProt Q9NZC4 1-300).
T2 sequence: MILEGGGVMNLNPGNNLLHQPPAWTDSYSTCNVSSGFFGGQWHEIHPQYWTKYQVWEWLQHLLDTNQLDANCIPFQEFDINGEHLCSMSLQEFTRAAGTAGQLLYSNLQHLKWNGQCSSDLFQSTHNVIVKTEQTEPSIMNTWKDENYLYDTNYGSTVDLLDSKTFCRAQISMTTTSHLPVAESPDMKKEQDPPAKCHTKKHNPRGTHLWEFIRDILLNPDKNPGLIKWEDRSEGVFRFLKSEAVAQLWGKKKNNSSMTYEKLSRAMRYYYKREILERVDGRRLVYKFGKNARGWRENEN
In a few lines: as §1

Another assay addresses ETV5 (Homo sapiens, UniProt P41161 1-510). In a few lines:
as §1

In another assay the target is ELF4 (Homo sapiens, UniProt Q99607 1-663). In a few lines:
as §1

A further assay deals with T3, ELK4 (Homo sapiens, UniProt P28324-2 1-405).
T3 sequence: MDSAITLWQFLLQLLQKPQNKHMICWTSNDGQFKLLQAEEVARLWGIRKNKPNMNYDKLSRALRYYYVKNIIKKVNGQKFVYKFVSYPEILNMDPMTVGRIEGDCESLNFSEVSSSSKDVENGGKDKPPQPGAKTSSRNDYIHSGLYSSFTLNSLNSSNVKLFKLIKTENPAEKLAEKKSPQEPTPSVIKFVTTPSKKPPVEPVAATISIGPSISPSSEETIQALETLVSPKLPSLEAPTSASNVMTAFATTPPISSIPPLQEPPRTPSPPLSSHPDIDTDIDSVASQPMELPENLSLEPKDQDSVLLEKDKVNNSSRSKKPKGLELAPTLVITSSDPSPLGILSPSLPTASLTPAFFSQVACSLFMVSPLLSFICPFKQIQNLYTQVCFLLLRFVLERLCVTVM
In a few lines:
as §1

For a further assay, the target named is T4, ETV2 (Homo sapiens, UniProt O00321 1-342).
T4 sequence: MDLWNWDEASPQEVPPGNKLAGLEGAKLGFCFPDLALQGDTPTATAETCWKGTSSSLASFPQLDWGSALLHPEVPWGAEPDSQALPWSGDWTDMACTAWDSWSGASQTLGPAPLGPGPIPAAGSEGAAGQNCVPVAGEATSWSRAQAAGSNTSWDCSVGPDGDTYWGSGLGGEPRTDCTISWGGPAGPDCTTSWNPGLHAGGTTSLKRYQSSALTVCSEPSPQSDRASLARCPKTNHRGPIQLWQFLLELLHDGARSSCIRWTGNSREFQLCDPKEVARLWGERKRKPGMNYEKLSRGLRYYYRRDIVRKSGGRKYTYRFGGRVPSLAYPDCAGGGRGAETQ
In a few lines:
as §1

In a further assay the target is T5, ELF3 (Homo sapiens, UniProt P78545 1-371).
T5 sequence: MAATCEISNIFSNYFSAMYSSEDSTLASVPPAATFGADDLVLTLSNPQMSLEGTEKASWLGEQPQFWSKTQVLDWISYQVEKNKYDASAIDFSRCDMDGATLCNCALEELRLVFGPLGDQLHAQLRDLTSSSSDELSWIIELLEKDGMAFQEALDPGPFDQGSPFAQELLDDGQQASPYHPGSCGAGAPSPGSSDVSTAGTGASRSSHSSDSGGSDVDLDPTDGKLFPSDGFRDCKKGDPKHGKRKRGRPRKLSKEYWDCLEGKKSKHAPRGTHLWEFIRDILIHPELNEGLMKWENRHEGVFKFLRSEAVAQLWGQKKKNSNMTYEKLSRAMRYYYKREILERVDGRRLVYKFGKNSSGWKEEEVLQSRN
A digest of the protocol: as §1

The target in the next assay is T6, ETV3L (Homo sapiens, UniProt Q6ZN32 1-361).
T6 sequence: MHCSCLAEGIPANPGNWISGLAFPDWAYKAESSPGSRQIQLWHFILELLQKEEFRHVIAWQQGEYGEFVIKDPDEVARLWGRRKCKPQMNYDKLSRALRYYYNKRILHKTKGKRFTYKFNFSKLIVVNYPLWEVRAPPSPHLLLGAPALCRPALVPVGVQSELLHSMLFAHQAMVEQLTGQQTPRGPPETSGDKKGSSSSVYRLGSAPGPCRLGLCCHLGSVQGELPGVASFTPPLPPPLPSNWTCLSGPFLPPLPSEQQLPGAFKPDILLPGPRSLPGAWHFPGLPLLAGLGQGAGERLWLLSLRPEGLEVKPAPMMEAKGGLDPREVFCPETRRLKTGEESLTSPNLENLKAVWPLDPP
In a few lines:
as §1

In a further assay the target is T7, ETS2 (Homo sapiens, UniProt P15036 1-469).
T7 sequence: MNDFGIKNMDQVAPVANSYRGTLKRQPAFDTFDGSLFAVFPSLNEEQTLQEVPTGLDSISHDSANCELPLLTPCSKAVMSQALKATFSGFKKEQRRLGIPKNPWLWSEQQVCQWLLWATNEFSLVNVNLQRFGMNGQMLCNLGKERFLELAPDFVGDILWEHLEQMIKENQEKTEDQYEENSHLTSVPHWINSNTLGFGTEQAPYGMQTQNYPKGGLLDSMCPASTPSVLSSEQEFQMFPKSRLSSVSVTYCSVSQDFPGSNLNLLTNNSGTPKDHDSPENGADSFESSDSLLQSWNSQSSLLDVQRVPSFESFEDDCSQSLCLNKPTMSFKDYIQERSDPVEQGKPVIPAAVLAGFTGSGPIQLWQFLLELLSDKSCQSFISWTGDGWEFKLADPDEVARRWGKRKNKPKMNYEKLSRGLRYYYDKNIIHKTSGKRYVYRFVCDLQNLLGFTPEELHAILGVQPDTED
In a few lines: as §1

Another assay deals with T8, ETV7 (Homo sapiens, UniProt Q9Y603 1-341).
T8 sequence: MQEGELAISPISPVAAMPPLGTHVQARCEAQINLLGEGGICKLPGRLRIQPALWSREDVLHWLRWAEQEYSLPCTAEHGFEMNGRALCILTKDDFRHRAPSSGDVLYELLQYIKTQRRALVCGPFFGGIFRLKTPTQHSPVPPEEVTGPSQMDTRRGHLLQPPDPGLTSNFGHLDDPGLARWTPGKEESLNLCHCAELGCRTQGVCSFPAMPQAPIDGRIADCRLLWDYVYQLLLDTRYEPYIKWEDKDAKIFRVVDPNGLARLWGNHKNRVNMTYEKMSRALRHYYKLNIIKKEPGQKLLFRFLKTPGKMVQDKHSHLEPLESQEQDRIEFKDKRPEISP
In a few lines:
as §1

Another assay addresses T9, ETV3 (Homo sapiens, UniProt P41162-2 1-143).
T9 sequence: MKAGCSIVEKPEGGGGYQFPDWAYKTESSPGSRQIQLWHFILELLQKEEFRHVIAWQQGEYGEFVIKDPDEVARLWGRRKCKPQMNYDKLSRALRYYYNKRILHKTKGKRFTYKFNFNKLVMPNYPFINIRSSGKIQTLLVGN
A digest of the protocol:
as §1

ETV5, sequence (P41161 whole entry): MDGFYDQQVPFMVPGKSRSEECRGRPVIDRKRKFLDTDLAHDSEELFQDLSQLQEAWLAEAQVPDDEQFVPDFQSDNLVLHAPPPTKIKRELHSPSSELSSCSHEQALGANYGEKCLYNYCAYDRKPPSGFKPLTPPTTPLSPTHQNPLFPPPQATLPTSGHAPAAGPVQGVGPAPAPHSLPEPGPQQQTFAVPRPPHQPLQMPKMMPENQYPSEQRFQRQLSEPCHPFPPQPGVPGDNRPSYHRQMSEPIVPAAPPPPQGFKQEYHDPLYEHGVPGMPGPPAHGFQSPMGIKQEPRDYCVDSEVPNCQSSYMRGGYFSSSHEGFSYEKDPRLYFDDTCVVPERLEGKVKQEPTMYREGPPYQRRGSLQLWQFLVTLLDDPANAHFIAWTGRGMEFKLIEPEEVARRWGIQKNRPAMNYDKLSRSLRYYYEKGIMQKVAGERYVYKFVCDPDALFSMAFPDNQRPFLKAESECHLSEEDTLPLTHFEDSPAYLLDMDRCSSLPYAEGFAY
ELF4, sequence (Q99607 whole entry): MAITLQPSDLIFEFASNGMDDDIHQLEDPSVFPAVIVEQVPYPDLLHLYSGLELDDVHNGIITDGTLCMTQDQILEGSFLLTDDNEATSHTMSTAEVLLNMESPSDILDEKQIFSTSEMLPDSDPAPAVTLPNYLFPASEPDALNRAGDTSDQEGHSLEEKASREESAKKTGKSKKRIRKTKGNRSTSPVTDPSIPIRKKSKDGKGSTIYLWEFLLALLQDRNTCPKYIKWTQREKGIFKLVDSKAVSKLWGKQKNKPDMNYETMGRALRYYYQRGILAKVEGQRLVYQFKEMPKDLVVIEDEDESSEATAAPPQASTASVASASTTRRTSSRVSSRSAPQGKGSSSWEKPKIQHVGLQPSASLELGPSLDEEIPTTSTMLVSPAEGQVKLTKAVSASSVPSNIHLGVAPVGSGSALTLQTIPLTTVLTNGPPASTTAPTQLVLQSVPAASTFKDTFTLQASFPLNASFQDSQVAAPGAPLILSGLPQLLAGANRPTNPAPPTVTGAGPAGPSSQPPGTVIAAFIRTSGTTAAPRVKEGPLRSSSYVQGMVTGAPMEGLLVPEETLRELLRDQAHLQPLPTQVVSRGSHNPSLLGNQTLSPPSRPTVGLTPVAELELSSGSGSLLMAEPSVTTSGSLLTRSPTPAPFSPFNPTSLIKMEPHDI

As to CCAAGC, the binding signal with GABPA was 1.06 fold enrichment (6-mer frequency, TF over GST control); in the assay with ELF1, 1.04 fold enrichment (6-mer frequency, TF over GST control); with EHF, 1.02 fold enrichment (6-mer frequency, TF over GST control); with ETV5 it was 1.09 fold enrichment (6-mer frequency, TF over GST control); in the assay with ELF4 it was 1.07 fold enrichment (6-mer frequency, TF over GST control); with ELK4, 1.03 fold enrichment (6-mer frequency, TF over GST control). In addition, the binding signal with ETV2 is 1.02 fold enrichment (6-mer frequency, TF over GST control); in the assay with ELF3, 1.2 fold enrichment (6-mer frequency, TF over GST control); in the assay with ETV3L, 1.01 fold enrichment (6-mer frequency, TF over GST control); with ETS2, 1.03 fold enrichment (6-mer frequency, TF over GST control); with ETV7, 1.06 fold enrichment (6-mer frequency, TF over GST control); with ETV3, 1.03 fold enrichment (6-mer frequency, TF over GST control).

The record behind these values is publication PMC7862700, “An all-to-all approach to the identification of sequence-specific readers for epigenetic DNA modifications on cytosine”.
